The source of these data is PMC7862700, “An all-to-all approach to the identification of sequence-specific readers for epigenetic DNA modifications on cytosine”.

What all share (experiment): DAPPL (digital affinity profiling via proximity ligation, sequencing); 10 mM Tris-HCl pH 7.5, 50 mM NaCl, 1 mM DTT, 4% glycerol, room temperature, 30 min; GST-TFs on glutathione beads, 16-mer random dsDNA library, 0.1% formaldehyde crosslink after washing; high values mean tight binding
The target of one assay is T1, FEV (Homo sapiens, UniProt Q99581 1-238).
T1 sequence: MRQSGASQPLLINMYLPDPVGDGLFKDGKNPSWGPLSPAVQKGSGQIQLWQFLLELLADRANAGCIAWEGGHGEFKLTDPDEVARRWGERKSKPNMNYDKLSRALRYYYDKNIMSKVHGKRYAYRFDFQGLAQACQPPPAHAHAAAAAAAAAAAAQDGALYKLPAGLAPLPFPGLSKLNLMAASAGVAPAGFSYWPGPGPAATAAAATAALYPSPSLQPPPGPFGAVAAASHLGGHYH
The settings on record: protein: recombinant; tags: N-terminal GST; dsDNA, one strand shown. The method in brief: (§1)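 Each value of binding signal is a hexamer's read frequency for a factor divided by the same hexamer's frequency in the tag-only sample. Barcoded, bead-captured GST fusions of human transcription factors made in yeast were pooled with that sample and incubated with 200 nmole of a random double-stranded 16-mer DNA library in Tris/NaCl/DTT/glycerol buffer at room temperature for 30 min. Washing, 0.1% formaldehyde crosslinking, proximity ligation, PCR and Illumina NextSeq500 sequencing followed.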

In another assay the target is ETV5 (Homo sapiens, UniProt P41161 1-510). The settings on record: protein: recombinant; tags: N-terminal GST; dsDNA, one strand shown. The method, boiled down:
as §1

The target of another assay is HSF1 (Homo sapiens, UniProt Q00613 1-529). The settings on record: protein: recombinant; tags: N-terminal GST; chain copies: 3; dsDNA, one strand shown. The method, boiled down:
as §1

The target in a further assay is T2, SPIC (Homo sapiens, UniProt Q8N5J4 1-248).
T2 sequence: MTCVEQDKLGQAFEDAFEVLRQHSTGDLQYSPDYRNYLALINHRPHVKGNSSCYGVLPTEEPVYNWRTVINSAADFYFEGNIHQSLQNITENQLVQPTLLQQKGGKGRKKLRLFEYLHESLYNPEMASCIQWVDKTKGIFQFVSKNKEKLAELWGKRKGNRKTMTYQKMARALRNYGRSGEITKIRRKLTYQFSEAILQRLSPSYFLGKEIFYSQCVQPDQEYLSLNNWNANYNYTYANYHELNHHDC
The settings on record: protein: recombinant; tags: N-terminal GST; dsDNA, one strand shown. The method, boiled down: as §1

Another assay addresses ELF4 (Homo sapiens, UniProt Q99607 1-663). The settings on record: protein: recombinant; tags: N-terminal GST; dsDNA, one strand shown. The method in brief: as §1
In another assay the target is T3, ELK4 (Homo sapiens, UniProt P28324-2 1-405).
T3 sequence: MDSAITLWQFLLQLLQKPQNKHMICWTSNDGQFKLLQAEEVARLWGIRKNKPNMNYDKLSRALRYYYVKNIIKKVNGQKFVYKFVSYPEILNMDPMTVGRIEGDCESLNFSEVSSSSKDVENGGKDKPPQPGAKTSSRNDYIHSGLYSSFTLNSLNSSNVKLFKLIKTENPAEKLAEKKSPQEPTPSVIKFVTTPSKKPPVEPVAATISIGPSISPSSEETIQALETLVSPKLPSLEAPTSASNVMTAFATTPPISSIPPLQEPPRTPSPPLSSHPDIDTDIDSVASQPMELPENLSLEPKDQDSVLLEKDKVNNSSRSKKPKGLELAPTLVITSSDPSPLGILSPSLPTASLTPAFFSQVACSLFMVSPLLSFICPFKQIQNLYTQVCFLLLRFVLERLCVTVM
To be noted: protein: recombinant; tags: N-terminal GST; dsDNA, one strand shown. The method, boiled down:
as §1

The target in another assay is T4, ETV2 (Homo sapiens, UniProt O00321 1-342).
T4 sequence: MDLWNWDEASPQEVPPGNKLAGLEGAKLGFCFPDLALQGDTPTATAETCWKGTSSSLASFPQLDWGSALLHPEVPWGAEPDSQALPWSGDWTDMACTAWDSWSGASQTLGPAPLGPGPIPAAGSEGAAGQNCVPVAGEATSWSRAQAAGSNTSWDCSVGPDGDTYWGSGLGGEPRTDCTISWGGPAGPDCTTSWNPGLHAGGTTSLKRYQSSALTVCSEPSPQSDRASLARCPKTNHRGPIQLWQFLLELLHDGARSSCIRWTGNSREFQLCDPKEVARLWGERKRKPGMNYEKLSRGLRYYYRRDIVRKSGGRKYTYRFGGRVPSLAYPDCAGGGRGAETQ
The settings on record: protein: recombinant; tags: N-terminal GST; dsDNA, one strand shown. The method in brief:
as §1

The next assay deals with T5, ELF3 (Homo sapiens, UniProt P78545 1-371).
T5 sequence: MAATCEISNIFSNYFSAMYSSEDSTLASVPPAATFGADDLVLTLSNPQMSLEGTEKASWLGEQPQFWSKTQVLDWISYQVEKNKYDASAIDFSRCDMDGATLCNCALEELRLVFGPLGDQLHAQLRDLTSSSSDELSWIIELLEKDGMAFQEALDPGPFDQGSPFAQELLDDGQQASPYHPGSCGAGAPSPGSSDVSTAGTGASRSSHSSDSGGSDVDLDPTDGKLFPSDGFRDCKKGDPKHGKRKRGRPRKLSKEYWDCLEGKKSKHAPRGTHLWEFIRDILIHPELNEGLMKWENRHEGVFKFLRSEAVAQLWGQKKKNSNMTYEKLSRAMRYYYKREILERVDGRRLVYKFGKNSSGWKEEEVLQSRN
The settings on record: protein: recombinant; tags: N-terminal GST; dsDNA, one strand shown. The method, boiled down:
as §1

The target of the next assay is CRX (Homo sapiens, UniProt O43186 1-299). The settings on record: protein: recombinant; tags: N-terminal GST; dsDNA, one strand shown. The method in brief:
as §1

The target in a further assay is ETV1 (Homo sapiens, UniProt P50549 1-477). The settings on record: protein: recombinant; tags: N-terminal GST; dsDNA, one strand shown. The method in brief:
as §1

For another assay, the target named is T6, ERF (Homo sapiens, UniProt P50548 1-548).
T6 sequence: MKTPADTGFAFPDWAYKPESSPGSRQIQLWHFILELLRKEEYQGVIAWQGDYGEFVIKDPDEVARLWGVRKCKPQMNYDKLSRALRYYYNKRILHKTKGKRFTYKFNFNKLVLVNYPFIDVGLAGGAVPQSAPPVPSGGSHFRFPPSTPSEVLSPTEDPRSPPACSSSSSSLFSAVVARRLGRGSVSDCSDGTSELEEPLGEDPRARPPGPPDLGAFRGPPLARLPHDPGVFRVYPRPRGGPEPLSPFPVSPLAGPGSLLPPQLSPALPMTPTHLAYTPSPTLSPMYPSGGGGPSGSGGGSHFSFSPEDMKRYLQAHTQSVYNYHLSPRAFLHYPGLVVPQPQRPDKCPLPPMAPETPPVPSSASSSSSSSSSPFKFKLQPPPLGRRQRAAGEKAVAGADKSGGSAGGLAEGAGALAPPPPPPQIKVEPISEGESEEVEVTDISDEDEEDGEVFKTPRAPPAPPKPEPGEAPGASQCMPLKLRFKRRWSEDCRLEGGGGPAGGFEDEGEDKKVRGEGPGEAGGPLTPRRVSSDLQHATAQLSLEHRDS
To be noted: protein: recombinant; tags: N-terminal GST; dsDNA, one strand shown. The method in brief:
as §1

A further assay addresses T7, ETV3L (Homo sapiens, UniProt Q6ZN32 1-361).
T7 sequence: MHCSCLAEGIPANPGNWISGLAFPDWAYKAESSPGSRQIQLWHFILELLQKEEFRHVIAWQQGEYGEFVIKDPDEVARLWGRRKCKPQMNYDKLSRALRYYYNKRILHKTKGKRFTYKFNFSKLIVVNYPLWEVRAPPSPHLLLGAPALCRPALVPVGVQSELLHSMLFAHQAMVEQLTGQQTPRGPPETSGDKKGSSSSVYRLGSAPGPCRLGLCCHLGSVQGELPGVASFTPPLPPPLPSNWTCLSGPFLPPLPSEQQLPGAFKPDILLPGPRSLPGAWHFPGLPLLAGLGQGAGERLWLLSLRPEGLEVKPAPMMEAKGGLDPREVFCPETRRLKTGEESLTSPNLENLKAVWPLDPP
To be noted: protein: recombinant; tags: N-terminal GST; dsDNA, one strand shown. The method, boiled down: as §1

The next assay deals with T8, ETS2 (Homo sapiens, UniProt P15036 1-469).
T8 sequence: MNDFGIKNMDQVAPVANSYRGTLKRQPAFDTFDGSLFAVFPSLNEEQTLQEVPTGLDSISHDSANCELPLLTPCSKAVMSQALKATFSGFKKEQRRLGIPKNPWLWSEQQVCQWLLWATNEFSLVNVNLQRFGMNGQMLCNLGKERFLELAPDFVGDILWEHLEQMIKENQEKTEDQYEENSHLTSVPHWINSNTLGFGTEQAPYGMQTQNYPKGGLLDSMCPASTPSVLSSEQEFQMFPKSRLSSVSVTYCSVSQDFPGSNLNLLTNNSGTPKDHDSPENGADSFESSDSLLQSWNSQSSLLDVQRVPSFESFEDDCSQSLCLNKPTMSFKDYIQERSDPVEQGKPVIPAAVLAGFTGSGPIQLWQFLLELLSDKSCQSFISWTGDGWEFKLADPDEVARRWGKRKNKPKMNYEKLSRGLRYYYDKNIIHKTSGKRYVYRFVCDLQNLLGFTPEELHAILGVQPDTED
To be noted: protein: recombinant; tags: N-terminal GST; dsDNA, one strand shown. The method, boiled down:
as §1

A further assay has as its target T9, SPDEF (Homo sapiens, UniProt O95238 1-335).
T9 sequence: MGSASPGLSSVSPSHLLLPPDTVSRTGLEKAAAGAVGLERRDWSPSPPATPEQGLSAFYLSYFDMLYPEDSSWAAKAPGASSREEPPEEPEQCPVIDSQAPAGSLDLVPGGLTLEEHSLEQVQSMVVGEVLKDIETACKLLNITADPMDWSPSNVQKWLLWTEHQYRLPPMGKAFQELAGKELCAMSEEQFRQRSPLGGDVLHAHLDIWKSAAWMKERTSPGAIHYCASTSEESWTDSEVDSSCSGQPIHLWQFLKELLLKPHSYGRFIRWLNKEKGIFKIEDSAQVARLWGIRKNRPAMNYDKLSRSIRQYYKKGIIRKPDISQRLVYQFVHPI
The settings on record: protein: recombinant; tags: N-terminal GST; dsDNA, one strand shown. The method, boiled down: as §1

The target of the next assay is T10, ETV7 (Homo sapiens, UniProt Q9Y603 1-341).
T10 sequence: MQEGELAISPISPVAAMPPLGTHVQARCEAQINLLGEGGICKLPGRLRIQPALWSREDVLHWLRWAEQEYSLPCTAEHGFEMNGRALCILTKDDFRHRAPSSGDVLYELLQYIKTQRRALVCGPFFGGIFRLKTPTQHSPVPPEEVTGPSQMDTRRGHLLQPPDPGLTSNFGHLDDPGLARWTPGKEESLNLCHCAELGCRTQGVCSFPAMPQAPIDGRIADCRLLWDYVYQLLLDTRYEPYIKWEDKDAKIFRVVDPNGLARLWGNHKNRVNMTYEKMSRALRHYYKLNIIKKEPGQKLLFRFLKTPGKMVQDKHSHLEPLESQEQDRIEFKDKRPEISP
To be noted: protein: recombinant; tags: N-terminal GST; dsDNA, one strand shown. The method in brief:
as §1

Another assay has as its target T11, ELF5 (Homo sapiens, UniProt Q9UKW6-2 1-255).
T11 sequence: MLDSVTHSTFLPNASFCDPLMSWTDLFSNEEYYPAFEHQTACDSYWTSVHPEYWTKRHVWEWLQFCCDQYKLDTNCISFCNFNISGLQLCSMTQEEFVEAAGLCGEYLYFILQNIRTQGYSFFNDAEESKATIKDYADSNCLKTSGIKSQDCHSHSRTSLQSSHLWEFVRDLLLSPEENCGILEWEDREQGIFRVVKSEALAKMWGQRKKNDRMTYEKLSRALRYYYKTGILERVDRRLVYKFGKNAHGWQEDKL
To be noted: protein: recombinant; tags: N-terminal GST; dsDNA, one strand shown. The method in brief:
as §1

For a further assay, the target named is T12, ETV3 (Homo sapiens, UniProt P41162-2 1-143).
T12 sequence: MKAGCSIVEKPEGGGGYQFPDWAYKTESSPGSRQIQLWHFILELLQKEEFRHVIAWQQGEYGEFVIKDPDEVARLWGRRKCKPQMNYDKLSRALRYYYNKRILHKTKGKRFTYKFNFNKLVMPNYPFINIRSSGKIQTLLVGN
To be noted: protein: recombinant; tags: N-terminal GST; dsDNA, one strand shown. The method, boiled down: as §1

Another assay has as its target ETV6 (Homo sapiens, UniProt P41212 1-452). To be noted: protein: recombinant; tags: N-terminal GST; dsDNA, one strand shown. The method, boiled down: as §1

Chain of ETV1 (P50549 whole entry): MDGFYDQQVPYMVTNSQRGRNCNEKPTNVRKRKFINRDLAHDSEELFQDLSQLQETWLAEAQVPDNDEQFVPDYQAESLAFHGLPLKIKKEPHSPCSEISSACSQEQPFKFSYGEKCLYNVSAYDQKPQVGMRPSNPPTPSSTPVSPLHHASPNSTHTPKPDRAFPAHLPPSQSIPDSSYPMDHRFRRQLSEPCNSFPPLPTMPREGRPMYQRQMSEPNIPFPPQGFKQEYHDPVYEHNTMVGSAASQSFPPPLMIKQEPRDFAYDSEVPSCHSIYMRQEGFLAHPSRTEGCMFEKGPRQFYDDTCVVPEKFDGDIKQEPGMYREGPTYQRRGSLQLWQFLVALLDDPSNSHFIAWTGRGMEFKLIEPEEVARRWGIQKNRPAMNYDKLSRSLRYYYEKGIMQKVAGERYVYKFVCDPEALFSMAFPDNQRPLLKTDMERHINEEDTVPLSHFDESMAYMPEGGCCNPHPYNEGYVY
Chain of CRX (O43186 whole entry): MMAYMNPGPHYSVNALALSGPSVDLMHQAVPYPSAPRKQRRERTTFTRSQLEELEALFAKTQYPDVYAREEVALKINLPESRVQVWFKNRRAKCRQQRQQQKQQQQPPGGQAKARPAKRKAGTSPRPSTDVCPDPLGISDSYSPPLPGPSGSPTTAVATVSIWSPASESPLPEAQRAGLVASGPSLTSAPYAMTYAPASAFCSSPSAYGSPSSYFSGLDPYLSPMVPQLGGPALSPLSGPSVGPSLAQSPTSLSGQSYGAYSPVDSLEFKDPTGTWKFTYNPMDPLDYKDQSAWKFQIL
Chain of HSF1 (Q00613 whole entry): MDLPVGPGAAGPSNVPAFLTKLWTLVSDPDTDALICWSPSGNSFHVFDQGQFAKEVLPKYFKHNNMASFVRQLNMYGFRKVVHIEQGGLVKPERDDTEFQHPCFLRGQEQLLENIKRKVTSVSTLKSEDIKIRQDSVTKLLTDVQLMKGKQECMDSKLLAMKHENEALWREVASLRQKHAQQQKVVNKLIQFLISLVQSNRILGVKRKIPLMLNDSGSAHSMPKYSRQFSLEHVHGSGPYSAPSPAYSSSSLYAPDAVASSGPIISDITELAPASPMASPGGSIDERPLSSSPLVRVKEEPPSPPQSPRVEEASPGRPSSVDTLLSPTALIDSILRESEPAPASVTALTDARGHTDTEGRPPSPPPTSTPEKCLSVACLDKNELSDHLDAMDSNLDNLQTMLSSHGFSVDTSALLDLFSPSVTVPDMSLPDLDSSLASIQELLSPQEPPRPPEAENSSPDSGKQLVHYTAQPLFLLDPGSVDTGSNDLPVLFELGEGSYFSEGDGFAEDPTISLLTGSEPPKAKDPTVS
Chain of ETV6 (P41212 whole entry): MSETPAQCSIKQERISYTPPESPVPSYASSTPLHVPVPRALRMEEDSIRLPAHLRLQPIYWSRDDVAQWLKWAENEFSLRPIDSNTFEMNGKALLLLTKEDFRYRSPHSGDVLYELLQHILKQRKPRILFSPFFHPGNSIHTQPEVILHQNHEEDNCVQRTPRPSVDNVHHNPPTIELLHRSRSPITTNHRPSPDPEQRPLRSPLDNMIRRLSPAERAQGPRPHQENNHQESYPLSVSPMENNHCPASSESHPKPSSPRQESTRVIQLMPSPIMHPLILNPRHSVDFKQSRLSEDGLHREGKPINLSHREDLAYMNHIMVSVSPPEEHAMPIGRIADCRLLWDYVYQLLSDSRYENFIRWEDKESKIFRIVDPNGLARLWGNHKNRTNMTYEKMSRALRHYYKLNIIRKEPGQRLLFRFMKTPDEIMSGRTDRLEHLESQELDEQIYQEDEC
Chain of ELF4 (Q99607 whole entry): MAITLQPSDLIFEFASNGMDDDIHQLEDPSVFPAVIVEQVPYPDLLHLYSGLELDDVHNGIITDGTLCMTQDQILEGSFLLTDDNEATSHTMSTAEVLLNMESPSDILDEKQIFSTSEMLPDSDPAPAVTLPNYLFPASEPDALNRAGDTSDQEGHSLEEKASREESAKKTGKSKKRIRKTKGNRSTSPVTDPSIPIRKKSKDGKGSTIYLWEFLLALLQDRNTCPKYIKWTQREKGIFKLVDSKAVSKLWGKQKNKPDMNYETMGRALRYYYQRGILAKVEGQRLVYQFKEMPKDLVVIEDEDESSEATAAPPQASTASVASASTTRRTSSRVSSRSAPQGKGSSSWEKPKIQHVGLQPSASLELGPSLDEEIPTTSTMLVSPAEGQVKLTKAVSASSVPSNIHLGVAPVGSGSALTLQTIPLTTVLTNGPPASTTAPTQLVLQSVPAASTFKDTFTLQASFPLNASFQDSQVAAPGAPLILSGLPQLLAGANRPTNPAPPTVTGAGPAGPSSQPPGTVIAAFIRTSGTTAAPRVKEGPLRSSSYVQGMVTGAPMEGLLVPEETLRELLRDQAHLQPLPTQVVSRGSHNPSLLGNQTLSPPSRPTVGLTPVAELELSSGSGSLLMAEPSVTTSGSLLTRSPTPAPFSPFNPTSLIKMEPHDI
Chain of ETV5 (P41161 whole entry): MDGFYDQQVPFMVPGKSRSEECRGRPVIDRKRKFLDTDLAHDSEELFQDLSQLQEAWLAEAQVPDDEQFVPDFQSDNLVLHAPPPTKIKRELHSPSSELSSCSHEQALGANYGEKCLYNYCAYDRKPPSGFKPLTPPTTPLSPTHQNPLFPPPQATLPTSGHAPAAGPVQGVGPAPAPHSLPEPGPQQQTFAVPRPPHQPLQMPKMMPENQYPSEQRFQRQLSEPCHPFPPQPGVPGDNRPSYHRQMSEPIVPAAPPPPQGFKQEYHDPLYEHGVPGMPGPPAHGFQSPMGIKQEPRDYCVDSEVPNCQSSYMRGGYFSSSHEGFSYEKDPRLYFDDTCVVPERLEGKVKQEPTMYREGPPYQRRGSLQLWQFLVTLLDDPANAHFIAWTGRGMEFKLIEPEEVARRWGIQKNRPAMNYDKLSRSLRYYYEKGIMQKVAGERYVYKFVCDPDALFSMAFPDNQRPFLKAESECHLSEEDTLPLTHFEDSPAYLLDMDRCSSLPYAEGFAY

Turning to CCTACG, the binding signal is 1.48 fold enrichment (6-mer frequency, TF over GST control) with FEV; 1.32 fold enrichment (6-mer frequency, TF over GST control) in the assay with ETV5; 1.21 fold enrichment (6-mer frequency, TF over GST control) with HSF1; 1.37 fold enrichment (6-mer frequency, TF over GST control) with SPIC; 1.37 fold enrichment (6-mer frequency, TF over GST control) with ELF4; 1.38 fold enrichment (6-mer frequency, TF over GST control) in the assay with ELK4. In addition, the binding signal is 1.44 fold enrichment (6-mer frequency, TF over GST control) in the assay with ETV2; 1.5 fold enrichment (6-mer frequency, TF over GST control) in the assay with ELF3; 1.11 fold enrichment (6-mer frequency, TF over GST control) in the assay with CRX; 1.47 fold enrichment (6-mer frequency, TF over GST control) in the assay with ETV1; 1.37 fold enrichment (6-mer frequency, TF over GST control) with ERF; 1.59 fold enrichment (6-mer frequency, TF over GST control) with ETV3L. For the same sequence, the binding signal is 1.35 fold enrichment (6-mer frequency, TF over GST control) with ETS2; 1.41 fold enrichment (6-mer frequency, TF over GST control) in the assay with SPDEF; 1.49 fold enrichment (6-mer frequency, TF over GST control) with ETV7; 1.43 fold enrichment (6-mer frequency, TF over GST control) with ELF5; 1.38 fold enrichment (6-mer frequency, TF over GST control) with ETV3; 1.61 fold enrichment (6-mer frequency, TF over GST control) with ETV6.
